Screening data deposited in PubChem BioAssay by National Center for Advancing Translational Sciences (NCATS).
TDP1 cell noCPT: qHTS for Inhibitors of human tyrosyl-DNA phosphodiesterase 1 (TDP1): qHTS in cells in absence of CPT | DT40 Tdp1-/- hTDP1 cells, no CPT, ATP luminescence, 48 h | AID 686978, 2013 | hit rate 15% among 420,000 | Potency, µM (doses to about 46.2 µM), actives largely listed as inhibitors; also: nearly all actives have a fitted effect of over 55% in size
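Cells were dispensed at 400 per well, compounds added by pin tool, plates incubated ≥48 hr at 37 °C, then CellTiter-Glo added for 30 min at room temperature before luminescence reading. Line: DT40 Tdp1-/- complemented with hTDP1; camptothecin omitted.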
Giardia killer: Small Molecules that selectively kill Giardia lamblia: qHTS | Giardia lamblia trophozoite viability | activity change, % at 7.66 µM, hits read low | hit rate 0.15% among 340,000 | AID 540267, 2011; in the data active = activity change below about -80%; inconclusive = between about -30% and that limit;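 also: parasites exposed to compound for two days anaerobically before the ATP read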
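Media and compound were dispensed first, then trophozoites at 100 cells/well; plates sat 48 hrs at 37 deg C without oxygen before ATP luminescence reagent was added and read after 15-30 min at room temperature.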
IL1B secr inh: qHTS for Inhibitors of Inflammasome Signaling: IL-1-beta AlphaLISA Primary Screen. THP-1 LPS/ATP IL-1B secretion, AlphaLISA, 16 h; hits give low values. activity change, % at 57.5 µM. hit rate 4.7% among 360,000; in the data active = activity change below about -50%; inconclusive = mostly about -30% to -49%
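Secreted IL-1B measured by AlphaLISA bead assay after 16 h compound exposure of THP-1 cells; compounds (final up to 57.5 uM) added 1 h before LPS (250 ng/mL) and ATP (1.25 mM) stimulation; lower signal means less secretion.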
ELG1 DNA repair: qHTS screen for small molecules that inhibit ELG1-dependent DNA repair in human embryonic kidney (HEK293T) cells expressing luciferase-tagged ELG1. HEK293T ELG1-luciferase reporter, luminescence, 16 h; DNA damage induced by 5-fluorouridine. Potency, µM (top dose mostly 46.1 µM), actives largely listed as inhibitors. hit rate 2.3% among 330,000; also: nearly all actives have a fitted effect of over 55% in size
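Cells (2,000 per well) received 5-fluorouridine plus test compound or DMSO and were incubated 16 hr at 37 °C, 5% CO2. Luciferase activity was read by luminescence 30 min after ONE-Glo addition; signal suppression marked inhibition of damage-induced ELG1 function.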
TDP1 inh: qHTS Assay for Inhibitors of Tyrosyl-DNA Phosphodiesterase (TDP1); recombinant TDP1, AlphaScreen DNA substrate cleavage; Potency, µM (titrated, usually from 130 µM), actives largely listed as inhibitors; hit rate 0.28% among 350,000; AID 485290, 2010; also: nearly all actives have a fitted effect of over 40% in size
Target sequence (Q9NUW8 whole entry, looked up): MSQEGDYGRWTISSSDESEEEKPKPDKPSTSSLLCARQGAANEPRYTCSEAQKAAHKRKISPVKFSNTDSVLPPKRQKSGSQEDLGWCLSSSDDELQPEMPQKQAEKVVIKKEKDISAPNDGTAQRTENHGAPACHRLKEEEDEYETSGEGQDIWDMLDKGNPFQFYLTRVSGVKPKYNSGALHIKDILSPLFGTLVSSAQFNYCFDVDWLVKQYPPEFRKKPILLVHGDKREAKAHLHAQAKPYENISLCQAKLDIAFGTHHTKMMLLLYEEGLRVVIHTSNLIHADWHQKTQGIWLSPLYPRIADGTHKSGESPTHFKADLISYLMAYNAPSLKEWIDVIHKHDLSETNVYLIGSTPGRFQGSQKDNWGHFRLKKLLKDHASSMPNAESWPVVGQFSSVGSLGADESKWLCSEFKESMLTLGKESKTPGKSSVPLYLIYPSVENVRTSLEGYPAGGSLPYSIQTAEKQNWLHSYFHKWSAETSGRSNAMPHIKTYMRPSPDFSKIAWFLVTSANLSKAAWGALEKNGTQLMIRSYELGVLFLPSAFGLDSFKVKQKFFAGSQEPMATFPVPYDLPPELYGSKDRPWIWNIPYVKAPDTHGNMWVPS
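Signal: AlphaScreen proximity between streptavidin donor and anti-FITC acceptor beads on intact substrate. Reaction: Tdp1 1 nM, substrate 15 nM final, 5 min RT after 15 min compound preincubation.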
DT40 TDP1 CPT: qHTS for Inhibitors of human tyrosyl-DNA phosphodiesterase 1 (TDP1): qHTS in cells in presence of CPT; hit rate 12% among 420,000; chicken DT40 Tdp1-/-;hTDP1 cells + 20 nM CPT, ATP luminescence, 48 h; Potency, µM (series often up to 46.2 µM), usual class: inhibitors; AID 686979, 2013; also: nearly all actives have a fitted effect of over 55% in size
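Chicken DT40 Tdp1-/- cells stably complemented with human TDP1 were seeded at 400 cells/well in medium containing 20 nM camptothecin, exposed to pin-transferred compounds, and grown at 37 °C for at least 48 hr. Viability was read as ATP luminescence.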
Numbers stand for hits; 0 = inactive; ? = inconclusive; - = no result shown; [ ] = remark or other dose. Only some compounds are listed: those with a hit (about 19% of all), similar ones and a draw of the others. Unless noted, calls follow the shape of the dose curve; as a rule, active = well fitted curve in the direction sought with a large enough effect; inconclusive = small, poorly fitted or top-dose-only effect, or another doubt; inactive = no such curve, though single readings can be large; an effect the other way counts as inactive or inconclusive.

SMILES	TDP1 cell noCPT	Giardia killer	IL1B secr inh	ELG1 DNA repair	TDP1 inh	DT40 TDP1 CPT
CCOCCCn1c(=N)c(C(=O)NCc2cccnc2)cc2c(=O)n3cc(C)ccc3nc21	0	-	-	-	-	0
O=C(NNC(=O)c1ccco1)c1ccccc1	0	0	0	?	0	0
O=C(NCc1ccco1)c1cccc2c1C(=O)c1ccc(/C=C/c3ccccc3)cc1S2(=O)=O	23µM	0	0	?	32µM	?
Cn1c(NC(=O)c2cccs2)c(-c2cccs2)c(=O)c2ccccc21	0	0	0	0	0	23.1µM
Oc1cccc(NC(=S)N=Nc2c(O)[nH]c3ccccc23)c1	13µM	0	0	?	0	?
Cc1ccccc1Nc1nc(N)nc(CSc2nc3ccccc3s2)n1	?	0	0	0	0	?
CC(=O)Nc1ccc(S(=O)(=O)N(Cc2cccnc2)Cc2cc3ccccc3[nH]c2=O)cc1	18µM	0	0	0	0	16µM
CO/N=C(\C)CCN1CCCc2nc(C)c(C)cc21	-	-	-	-	0[21 µM]	-
COc1cccc(NC(=S)NC(Cc2ccccc2)c2ccccc2)c1 (stereo not given)	16.4µM	-	0	-	-	?
O=C(Cn1c(-c2ccccc2)c[n+]2ccsc12)c1ccccc1	?	0	0	?	0	20.6µM
CC(OC(=O)C1=COCCO1)C(=O)Nc1ncc(Cl)cc1Cl (stereo not given)	0	0	0	0	0	?
Cc1cc(C(=O)C[N+]2(C)CCOCC2)c(C)n1-c1ccc(Br)cc1	?	0	-69	0	0	?
CCOc1ccc(Oc2ccccc2NC(=O)CCNC(C)=O)cc1	0	0	0	0	0	0
COc1cc(CNc2cccc3[nH]c(C(F)(F)F)nc23)cc(OC)c1	26µM	0	0	?	-	23µM
O=c1c2ccccc2nc(N2CCN(c3cccc(Cl)c3)CC2)n1-c1ccccc1	2.9µM	-	-	-	0	3.7µM
COc1ccc(CNC(=O)c2sc(=O)n(Cc3cc(Cl)ccc3OC)c2C)cc1	16µM	-	0	-	-	?
COc1cccc(-c2nc(N)nc(SC)c2C#N)c1	0	0	0	0	0	0
COc1ccc(CCn2c(NN)nc3c2c(=O)[nH]c(=O)n3C)cc1	5.2µM	0	0	0	-	4.6µM
O=Nc1c(O)[nH]c2ccc(Cl)c(Cl)c12	?	0	-95	-	-	?
O=C(NNC1=C(C(=O)C(F)(F)F)CCC1)c1ccccc1O	21µM	0	0	?	0	16µM
COc1ccc(Cn2c(C)nc3c(c2=O)c2nc4ccccc4nc2n3Cc2ccco2)cc1	8.2µM	0	0	-	-	15µM
CS(=O)(=O)c1ccc(C(O)C(CO)NC(=O)C(Cl)Cl)cc1 (stereo not given)	1.6µM	-	-	-	0	?
COc1ccc(NCC(O)Cn2c(C)c(C)c3ccccc32)cc1 (stereo not given)	?	0	-173	?	0	?
COc1cc(C(=O)NCc2cccnc2)ccc1OCC(=O)Nc1cccc(C(F)(F)F)c1	3.66µM	0	0	0	0[0.505 µM]	5.17µM
Cc1ccc(NCc2nnc(SCc3ccc(C#N)cc3)n2Cc2ccco2)c(C)c1	23µM	0	0	0	0	?
SMILES	TDP1 cell noCPT	Giardia killer	IL1B secr inh	ELG1 DNA repair	TDP1 inh	DT40 TDP1 CPT
[O-]/C(=C(\C(=S)Nc1cccc2ccccc12)[n+]1ccccc1)c1ccc2c(c1)OCCO2	0	0	0	0	0	?
O=S(=O)(c1cccc(S(=O)(=O)N2CCCC2)c1)N1CCCCC1	0	0	0	0	-	0
Cc1ccc(OCCC(=O)OCC(=O)N2CCN(S(=O)(=O)c3ccc(C)cc3)CC2)cc1	?	0	0	0	0	0
CCc1c(C)nc(N2CCN(c3ccccc3F)CC2)[nH]c1=O	23µM	0	0	0	-	?
O=c1[nH]c2cc3c(cc2cc1C(c1nnnn1C1CCCC1)N1CCCc2ccccc21)OCCO3 (stereo not given)	0	0	0	0	0	0
O=C(C1CCC(Cn2c(=O)c3sccc3n(Cc3ccccc3F)c2=O)CC1)N1CCOCC1 (stereo not given)	?	-	-	-	0	16µM
COc1ccc(/C=C2\SC(=O)N(CCC(=O)N3CCN(C)CC3)C2=O)cc1	?	0	0	?	-	0
O=C(NCCN1Cc2ccccc2OC(c2ccsc2)C1)c1ccc2[nH]ccc2c1 (stereo not given)	0	-	-	-	-	0[9.04 µM]
CCN(CC)S(=O)(=O)c1ccc(N2CCCCC2)c(NC(=O)/C=C/c2ccc(OC)c(OC)c2)c1	?	0	0	?	0	?
Cc1ccc(C)c(N2CCN(c3nc4ccccc4c(=O)n3-c3ccc(Cl)cc3)CC2)c1	21µM	-	-	-	0	5.8µM
CCc1ccc(NCc2cc3ccc(OC)cc3n(CC(=O)Nc3cccc(Cl)c3C)c2=O)cc1	-	-	-	-	0	-
O[C@@H](CNC[C@H](O)[C@H]1CCc2cc(F)ccc2O1)[C@@H]1CCc2cc(F)ccc2O1	4.2µM	-	-	-	-	6.7µM
C=CCn1c(-c2ccccn2)n[nH]c1=S	0	-	0	-	-	0
